From PubChem BioAssay AID1508600 (Functional Genomics Laboratory (NCATS/FGL), 2020) come the findings set out here.

Hit rate of the full screen: of about 53,000 sequences, about 3,700 (7%) were called active. Only a selection was taken, and actives are over-represented in it overall. Values without a mark were called inactive.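 How the source made its calls: active means gene knockdowns whose robust z-score for IL-1 alpha signal is at least 2 or at most -2, so actives lie on both sides; inactive means the rest.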

The assay in a line: Components of the Cytosolic LPS Sensing Pathway: Gene Identification via Genome-wide siRNA Screen.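 Further: robust z of the log signal after scaling to non-targeting control siRNA wells of the plate.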 The conditions noted are these: RAW264.7 macrophages, IL-1a HTRF, actives lie on both sides, screened at 100 nM (by protocol), cells primed 5 h with Pam3CSK4 first. Summed up: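 RAW264.7; siRNA 100 nM final, RNAiMAX, 48h 37 degrees C; Pam3CSK4 5 h; LipidA + TransIT-TKO 24 h; IL-1a HTRF; CellTiter-Glo viability; robust z vs negative-control median.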
In general terms: TR-FRET usually uses a lanthanide donor and a delayed reading to cut background.
As to CGUUUGAUACCAAAGAUUUTT against Onecut3, the z-score is -1.12. Regarding GGUGAUGCAAGAAGAAAUUTT against Aldh3a2, the z-score is 0.169. Regarding GGGCUCUACAGUUUUUAAUTT against Atp5g3, the z-score is 1.31. Regarding CCUAGUCCCUCUGUCUCUUTT against Kctd13, the z-score was -1.79. GGCCCUAAUAGCAACAGGATT against Ubqln2: the z-score is -1.31. In the case of GCAUGAUGGUGCGCUUAAGTT against Ngdn, the z-score is -0.187. As for GCUCUACCUUCGCUGGAAATT against Slc7a6, the z-score was 2.17 (active). Regarding CCCAAGAUCUAAGAGUAUUTT against Rin3, the z-score was -1.18. The value for GGUUGUCAUAAUCUUGUUATT against Irgq was -0.59; that for CCAAGAAUGCCCAGCAAGUTT against E4f1 was 2.39 (active). In the case of GGUUCAGCCAGAAUUUUCGTT against Lefty2, the z-score was 0.876. On to GGAACAGCGGCUAACUUAUTT against Asic4, for which the z-score is 1.4. The value for GCUUAUGAUUCCAAGGCAGTT against Serpina6 was 0.9; that for GCCUCUCAACUUAAUAACATT against Zup1 was -0.697; that for CCUUUCCUACUCUGUACCCTT against Abcg1 was 2.22 (active).

Consider GCUUAUAUGGCCUGAGAGATT against Tmem199, for which the z-score is -0.74.

With GCCAGCGUACUCUUUUUAUTT against Ocln, the z-score was -0.694.

With “GGUAUGAUCAAUGACUUACTT against Serpine1”, the z-score is -0.165. Regarding GGGCAUAGUGACCAGGUUATT against Fgf14, the z-score is 2.67 (active). Regarding GGCUGAGGCUGUGAAGAAGTT against Igfbp5, the z-score is -0.659. On to CCCUCGUUGAAUUAAACUUTT against Zfp385b, for which the z-score was 0.88. Under CGAAUGACCUCGAUAGCUGTT against Gm5082 stands 0.195; under GGAAUGGAUCCUGAUGAUATT against Spcs2, -0.877; under GGCCAUCGAACUCAAUCUCTT against Lrrc57, 0.243. Turning to GGAAUGUCUAUCACAAUGGTT against Vmn1r230, the z-score is 1.78. The value for GCUGAAUACAGUUGGUGCUTT against Nelfa was -0.259. The value for CCCGAGAAUACACCAUCAATT against Rpl31 was 0.347; that for GCCUUGGACAAAAACACUATT against Ryk was -0.917. For the sequence CGUCUCAACAGAGUUGGAGTT against Prmt2, the z-score was 1.94. Regarding GGAACUGGAAAUCUCAGAGTT against Pcdh12, the z-score is 0.447. For GCCUUAAAAGACCUGACGUTT against Abca8b, the z-score is 2.12 (active).

On to GGAAGUAGAUUAGAUGGUATT against Akt3, for which the z-score was 0.52. Take GGGCAGGGAUGUUUAGAUCTT against Homer2: the z-score is 0.499. Turning to CCACCAGGGAUCGUUAUAATT against Phyh, the z-score was 2.25 (active). Under CGGUACUAAACAUUACCUCTT against Olfr633 stands 0.957.

On to GGCCUUUUUGUUUAUGCUATT against Zan, for which the z-score is -0.0784.

For GCAGAGCGAUUAUAUGGACTT against Rnpepl1, the z-score was -0.308. Consider CGAGAAUUCCUUGCUCUAATT against Mgat4a, for which the z-score was 0.194. For the sequence GGACUCAACUGCACUGUUGTT against Izumo4, the z-score is -2.37 (active). Under GGAGUUGAUUGAAAUCAUCTT against Atp5c1 stands 0.466; under CCCAGACGAGAACUGUAUCTT against Sqor, -0.0381; under GCAACAAUUCUAACAGCUGTT against Lhfpl5, -0.138.

Regarding GGCAACCAGAUAUUUGUUATT against Myef2, the z-score is 0.549. The value for GGUCCUUUUUUCAACCAGCTT against Sh3gl1 was -0.259; that for CCAAAUUGCUGACUUAUUCTT against Ccna2 was 0.794. On to GGAAGAGCAUAAAAUGUCATT against Trps1, for which the z-score was -0.695. GCCACUGUUGUGUAAACUATT against Rap2a: the z-score is 2.01 (active).

As to GGUCUUGGUCCCUGAGAAATT against Ddit4l, the z-score was 0.23. Turning to GACACCUACUUCAUUGGCCTT against Olfr1245, the z-score is -1.23. GGAAAACAAGAAAGAUGAATT against Snupn: the z-score is -1.05. On to GGCAAUCUACUCAUUGUUGTT against Olfr1239, for which the z-score is -0.719. Under GGUCAAGGUAGGCAAUGAATT against Stau2 stands -2.32 (active); under CCAGUCAACAAGAAUCAGATT against Rptn, -0.105; under CCAAAUAUGUACUUCAUGGTT against Adipor1, -0.147.

Regarding “GGAAAUCAGUGAACAUCUUTT against Tshr”, the z-score was 0.525. As for GGUAUUGACAGGGAUCUGATT against Limk1, the z-score is 1.19. On to GGAGUUCAAAGAUGCAAUUTT against Zfyve27, for which the z-score is 2.33 (active). Take CGAGCACUAUUUUGGAUUATT against Usp12: the z-score is 0.0102.

GCUGGUGGCAAUCAGAAAATT against Nppc: the z-score is 0.121. In the case of CCGUCGUGGGUGAUAUCAUTT against 2310022A10Rik, the z-score was -0.0389. For the sequence “GCUACACCCGCAUGACAAATT against Trit1”, the z-score is 2.43 (active). For GGAAAACAACACGAUGAAATT against Tex13b, the z-score was -1.72.

GGGUUUUCAAAGACAAGAUTT against Frmd6: the z-score was 1.47. Under GGAGACGAGAGGAUCCUCUTT against Chga stands -1.56. For the sequence GGAAGAGGCUAUUGCAUCGTT against Atrnl1, the z-score is -0.768.

With GGCAACUUAAGUUUUACAGTT against Tmem170, the z-score is -0.898. For the sequence CGGCAAGCCCAAAAAGGUCTT against Dlx3, the z-score was -2.34 (active).

On to CCUAUAAAUGUCCUUAGUCTT against Ccdc115, for which the z-score was 0.127. For the sequence GGGACAAAGAAAAUCUACUTT against Ehf, the z-score was 0.637. The value for CGAAUAUGGUAUUCACUCATT against Skint4 was 0.157; that for CCUUAAAAGUAACCACUGUTT against Slc6a6 was 2.38 (active). For the sequence GGAUGUUCUCAAACUACAATT against Kdm1b, the z-score is 0.702. Regarding GGCCUUAGAAUUUGAUUCUTT against Slc30a8, the z-score was 0.814. In the case of CCAAGCAUAUGUGGUUGUUTT against Gpbp1l1, the z-score was -2.01 (active). Under GGGUUUUCUCAUUGUCUUUTT against Rce1 stands -1.91; under GGAAGAUGAAAGUUCCAUATT against Ankar, 1.17. CCUGUACAUUGUGUAAUGUTT against Pcdh8: the z-score is 0.0925. In the case of GCUUCUAGCCUGUAUUGCCTT against Rps8, the z-score is 0.31. Under CCUCGUAGGGCCUAUGGUATT against Cyth4 stands -2.17 (active); under GGCAUACCCAAAAAUAGAATT against Eif1a, 0.139; under GGUACCUUCAUCUUGGUGGTT against Olfr699, -0.017. GGAAGUUGACAAAAUAGUGTT against Dlgap5: the z-score was 0.389. The value for GGAGGCAUGCCCUAUGAAUTT against Zfp11 was 1.4. Under CGUGUAGCAAUGAGAUAUUTT against Trpc5 stands 0.162; under AUGCAAGAGGAACGUAUCATT against Olfr1181, -0.572. Under CGAGCUCAGGCCUAUUAAATT against Cdh12 stands 3.39 (active). In the case of GGCCAAGUGCACCAUCCUATT against Gng13, the z-score is -0.852.

As to GGGUUUAUUUGGUCAAGAUTT against Mpc2, the z-score was -0.349.

For the sequence GGAAGGAAACUACGAAGGUTT against Edn1, the z-score is -0.534. Under GGACCUGAACACAGCUACUTT against Stoml1 stands 1.04. For CCGUUCUGGCACAGAACAGTT against A830005F24Rik, the z-score is 1.41. As for CGUGAUCGUGCGUUCCAACTT against Chrnb4, the z-score is 3.11 (active). With GCCUGAGAUCGUGAACACUTT against Ccdc159, the z-score is -0.0179. Regarding GGAAGACAUUCACGAUUGUTT against Deptor, the z-score was -0.0976. Under CCUCAUUGUUUUAUACCCUTT against Olfr1140 stands 0.309; under GGGAAUGAAAUGUUCUUCGTT against Ttl, -0.121; under GCUCCGGAAAGUAAGCAGATT against Tnfrsf26, 0.259. On to GCUCCAUCUACAAACAAUGTT against Gpr37l1, for which the z-score is 1.53. The value for UUCUUGACAGCUGGAAGAGTT against Irgc1 was 0.12. In the case of GGAACUCCUGACUCUCAGATT against Htra2, the z-score is -1.19. With GGAUCCUUACAAUAACAUUTT against Mmut, the z-score is 2.04 (active). Consider GCGGUGUGCUGGAUAAUUCTT against Vit, for which the z-score was -1.63. Take GGUGCAUUAUCUUGGUUCGTT against Hmga2: the z-score was -2.46 (active). On to GGGUUAUCUAUGCAAAUCCTT against Odc1, for which the z-score is 0.569. As for GGGCUCCUGGUUUAGUAAUTT against Zfp59, the z-score is 1.04.

Regarding GGUCCUAACAUCCAGAGUGTT against Zfp438, the z-score was -1.06. Regarding GGAGAAACUCUUCAGGCUUTT against Tceal8, the z-score was -2.19 (active). As for CCAAGAAAUUGCACUGGGATT against A130050O07Rik, the z-score was 0.781.
